{"source": "PubChem BioAssay (NCATS)", "note": "Records with an inconclusive call do not appear. Where a call stands in place of a potency, no number is given. Activity calls are given as the source filed them. The call rests on the fitted dose curve; in most records, active means well fitted cell-killing curve with a large enough effect; inconclusive means small, poorly fitted or top-dose-only effect; inactive means no such curve, though single readings can be large or run the other way. Potency means the concentration at half of the fitted maximal effect."}
{"test": "qHTS of pediatric cancer cell lines to identify multiple opportunities for drug repurposing: Primary screen for A673 cells (AID 1347092); further: nearly all actives have a fitted effect of over 45% in size", "conditions": "A673 Ewing sarcoma viability, CellTiter-Glo ATP luminescence, 48 h; series mostly up to 46 µM", "text": "Drug repurposing or repositioning has been offered as a strategy for drug development in oncology programs. This approach has special potential for childhood cancers and other rare or orphan diseases, where the expected return on new drug development has been a disincentive to pharmaceuticals. […] In this project we exploit the poly-pharmacology of drugs to discover new indications via phenotypic screening of a panel of 19 well-characterized cell lines derived from solid tumors seen in children and adolescents. The goal is to identify approved drugs with previously unrecognized anticancer properties that has the potential to reveal new mechanisms and biological processes involved in carcinogenesis or drug resistance. We employed a titration-based paradigm (quantitative high-throughput screening or qHTS), where all compounds were tested at multiple concentrations for their effect on cell viability. Concentration-response curves (CRCs) were derived directly from the primary screen, and both potency and efficacy values were used to identify compounds with robust bioactivity profiles. We screened the NIH Chemical Genomics Center (NCGC) Pharmaceutical Collection (NPC) and Mechanism Interrogation Plate (MIPE) small molecule collections of approved and investigational compounds against these cell lines; and measured metabolically active cells after 48 hours of compound treatment as a proxy for cell viability. […] Assay Submitter: Nathalia J. Martinez, National Center for Advancing Translational Sciences, National Institutes of Health, Rockville, MD, USA; email: natalia.martinez@nih.gov. Shen, M et al. Quantitative high-throughput phenotypic screening of pediatric cancer cell lines identifies multiple opportunities for drug repurposing. Oncotarget 2017 Dec 19;9(4):4758-4772. PMID 29435139.\nThe cells were obtained from University of North Carolina (UNC), Pediatric Preclinical Testing Program (PPT), and Coriell Institute (CI). qHTS cell viability assay: Cells were assayed in growth media at a density of 500-1,000 cells/well. Five microliters of cells were dispensed into 1,536-well, white, solid-bottom, TC-treated plates (Greiner Bio One) using a multidrop dispenser and incubated at 37 degrees C, 5% CO2, under a humidified atmosphere for 5 hours. Twenty-three nanoliters of compounds and controls (neutral control DMSO or positive control bortezomib at final concentration of 2.3 uM) were subsequently transferred by Kalypsys pintool. For primary screens, the MIPE collection was tested at 11-point dilutions (final concentrations range from 0.78 nM to 46 µM) and the NPC collection at 8-point dilutions (final concentrations range from 0.59 nM to 46 µM). Compounds tested in follow-up screens were assayed at 11-point dilutions. Cells were incubated for 48 hours, followed by addition of 3 uL of CellTiter-Glo (Promega). After a 15min incubation at room temperature, samples were analyzed for luminescence intensity using a ViewLux High-throughput CCD imager equipped with clear filters."}
{"smiles": "CCCCCCCCCCCCCCCCCCNC(=O)OC1CCN(C(=O)OC[C@H](COC(=O)N(Cc2cccc[n+]2CC)C(=O)c2ccccc2OC)OC)CC1", "Potency": "8.41 µM (active)"}
{"smiles": "CC(=O)N(c1onc(C)c1C)S(=O)(=O)c1ccc(N)cc1", "Potency": "inactive"}
{"smiles": "C[C@H]1NCc2cc(-c3ccc4c(=O)c(C(=O)O)cn(C5CC5)c4c3OC(F)F)ccc21", "Potency": "inactive"}
{"smiles": "O=C(O)Cn1cnnn1", "Potency": "inactive"}
{"smiles": "CC(C)CCCC(C)NCCC(C)C", "note": "(stereo not given)", "Potency": "inactive"}
{"smiles": "CC(=O)O[C@@H]1C(=O)O[C@@H]2[C@H]1OC(=O)[C@@H]2OC(C)=O", "Potency": "13.3 µM (active)"}
{"smiles": "CN(C)CCOC(c1ccccc1)c1ccc(Br)cc1", "note": "(stereo not given)", "Potency": "inactive"}
{"smiles": "O=C(O)C(=O)Nc1cccc(-c2nn[nH]n2)c1", "Potency": "inactive"}
{"smiles": "O=C(CS(=O)Cc1ccco1)NC/C=C\\COc1cc(CN2CCCCC2)ccn1", "note": "(stereo not given)", "Potency": "inactive"}
{"smiles": "Cc1c(F)cc2c(=O)c(C(=O)O)cn3c2c1CCC3C", "note": "(stereo not given)", "Potency": "inactive"}
{"smiles": "NC(=O)COCCN1CCN(C(c2ccccc2)c2ccc(Cl)cc2)CC1", "note": "(stereo not given)", "Potency": "inactive"}
{"smiles": "O=C(CCCCC(=O)Nc1c(I)cc(I)c(C(=O)O)c1I)Nc1c(I)cc(I)c(C(=O)O)c1I", "Potency": "inactive"}
{"smiles": "COc1c(N2C[C@@H]3CCCN[C@@H]3C2)c(F)cc2c(=O)c(C(=O)O)cn(C3CC3)c12", "Potency": "inactive"}
{"smiles": "CC(=O)c1cc2ccccc2s1", "Potency": "inactive"}
{"smiles": "C1=CC2C3C=CC(C3)C2C1", "note": "(stereo not given)", "Potency": "inactive"}
{"smiles": "CC(=O)CC/C=C(\\C)CC/C=C(\\C)CC/C=C(\\C)CCC=C(C)C", "Potency": "inactive"}
{"smiles": "CN1C(=O)CC(C)(c2ccccc2)C1=O", "note": "(stereo not given)", "Potency": "inactive"}
{"smiles": "C[N+](C)(CCOc1ccccc1)Cc1cccs1", "Potency": "inactive"}
{"smiles": "CC(C)Cc1ccc(C(C)C(=O)OCc2ccccn2)cc1", "note": "(stereo not given)", "Potency": "inactive"}
{"smiles": "CCOC(=O)c1ccc(NC(=O)CN2CCCCC2)cc1", "Potency": "inactive"}
{"smiles": "CCN(CC)CC(=O)Nc1c(C)cccc1C(=O)OC", "Potency": "inactive"}
{"smiles": "Cc1cc(OCCOCC[N+](C)(C)Cc2ccccc2)ccc1C(C)(C)CC(C)(C)C", "Potency": "10.6 µM (active)"}
{"smiles": "CC(C)(C)c1ccc(C(=O)CCCCl)cc1", "Potency": "inactive"}
{"smiles": "Cc1cccc(C)c1NC(=O)c1ccc(N)cc1", "Potency": "inactive"}
{"smiles": "CC(C)(C)C(O)/C=C/c1ccc2c(c1)OCO2", "note": "(stereo not given)", "Potency": "inactive"}
{"smiles": "CC1(C)O[C@@H]2C[C@H]3[C@@H]4CCC5=CC(=O)C=C[C@]5(C)[C@@]4(F)[C@@H](O)C[C@]3(C)[C@]2(C(=O)CO)O1", "Potency": "inactive"}
{"smiles": "O=C(O)c1ccc(OCCN2CCCCC2)cc1", "Potency": "inactive"}
{"smiles": "O=C(NN1CCCC1)NS(=O)(=O)c1ccc(Cl)cc1", "Potency": "inactive"}
{"smiles": "CNC(=O)c1cnn(-c2nc(N)c3ncn([C@@H]4O[C@H](CO)[C@@H](O)[C@H]4O)c3n2)c1", "Potency": "inactive"}
{"smiles": "Cc1ncc([N+](=O)[O-])n1C", "Potency": "inactive"}
{"smiles": "Cc1sccc1Br", "Potency": "inactive"}
{"smiles": "CC(=O)OCC(=O)[C@@]1(O)CCC2C3CCC4=CC(=O)CC[C@]4(C)C3[C@@H](O)C[C@@]21C", "note": "(stereo not given in full)", "Potency": "inactive"}
{"smiles": "CCOC(=O)C(=O)c1csc(NC=O)n1", "Potency": "inactive"}
{"smiles": "Cc1oc(-c2ccccc2)nc1CCC(=O)c1ccc(CC2SC(=O)NC2=O)cc1", "note": "(stereo not given)", "Potency": "inactive"}
{"smiles": "CCN1CCN(C(=O)N[C@@H](C(=O)N[C@@H]2C(=O)N3[C@@H]2SC(C)(C)[C@H]3C(=O)O)c2ccccc2)C(=O)C1=O", "Potency": "inactive"}
{"smiles": "Nc1ccc(O)cc1", "Potency": "inactive"}
{"smiles": "Cc1ccccc1N1CCN(CCc2nnc3n2CCCC3)CC1", "Potency": "inactive"}
{"smiles": "CCCCC(CC)CNC(=O)CC(C)OC(=O)CCC(=O)O", "note": "(stereo not given)", "Potency": "inactive"}
{"smiles": "Cc1cc(C(C)(C)C)c(O)c(C(C)(C)C)c1", "Potency": "inactive"}
{"smiles": "C[C@H]1C[C@@H]2[C@H]([C@@H](O)C[C@@]3(C)[C@H]2CC[C@]3(O)C(=O)CO)[C@@]2(C)C=CC(=O)C=C12", "Potency": "inactive"}
